Reference: the supplement of paper PMC3334620
Whole data set: some 33,000 sequences, median “E-score (-0.5 to 0.5)” near -0.04, cut for the highest 2% near 0.36. This excerpt belongs to a sample that is enriched for the highest values.

These sequences were tested against T1, Hmlalpha2 (UniProt P0CY09) (assay: PBM E-score (8-mer binding enrichment) (E-score (-0.5 to 0.5)); higher = stronger / more preferred TF binding). Conditions: protein concentration: 200 nM; construct: GST-full length.
T1 sequence: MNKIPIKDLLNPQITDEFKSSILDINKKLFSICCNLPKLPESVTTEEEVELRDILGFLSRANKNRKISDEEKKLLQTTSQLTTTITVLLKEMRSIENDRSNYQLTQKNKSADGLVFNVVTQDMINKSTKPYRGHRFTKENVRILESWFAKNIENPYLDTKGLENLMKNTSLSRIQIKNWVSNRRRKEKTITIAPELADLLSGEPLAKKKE
Method: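 Universal 'all 10-mer' protein binding microarrays (Agilent AMADID 015681) probed with GST-tagged S. cerevisiae TFs (full-length or DBD) made by in vitro transcription/translation (PURExpress), about 100-200 nM. Bound TF was detected with fluorescent anti-GST. Each ungapped 8-mer (which stands for itself and its reverse complement) is scored by the PBM enrichment score (E-score), a modified Wilcoxon-Mann-Whitney statistic from -0.5 to +0.5, computed with the Universal PBM Analysis Suite. Scale: above 0.35 generally sequence-specific binding.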

| Sequence | PBM E-score |
| --- | --- |
| AACATATA | 0.286 |
| GACACGAA | 0.2 |
| GGGGCCTA | -0.31 |
| AGGGGAGG | -0.299 |
| GTTTAACA | 0.41 |
| ACATACAA | 0.325 |
| CAATGTAG | 0.172 |
| GCCGCGGC | -0.242 |
| CGGTTACG | 0.0305 |
| CATCGGTA | -0.217 |
| GGTGTGTA | 0.423 |
| GGTGGACA | -0.0373 |
| TCATGCAA | 0.107 |
| AAACACAC | 0.34 |
| GTCCCTTA | -0.127 |
| TGCTTACA | 0.305 |
| CACTACTA | 0.00081 |
| GCAAGCTA | 0.0155 |
| ACACGCGG | 0.324 |
| AGATTTGC | -0.0168 |
| GGTCGACC | -0.0813 |
| GGGCGTAA | 0.0836 |

| Sequence | PBM E-score |
| --- | --- |
| AATGTATC | 0.284 |
| ACTGTAAT | 0.251 |
| GGAAAAAC | 0.0566 |
| ATGATTAC | 0.326 |
| AGATGTAA | 0.382 |
| AGCATGAA | 0.0173 |
| TATCACGA | 0.00013 |
| CAACATAA | 0.359 |
| AGCATGAG | 0.0355 |
| ATGTTAGC | 0.342 |
| CTTCATTC | -0.149 |
| GCAGTGTA | 0.292 |
| ATCAACAT | 0.44 |
| CACACGTA | 0.271 |
| ATACATCG | 0.299 |
| GTATGCCA | -0.254 |
| ACGTAGAG | 0.224 |
| ATGTACAC | 0.43 |
| CGGTAGAA | -0.175 |
| CTAATTAC | 0.362 |
| CCCAAAGA | -0.0661 |
| CTACGTTA | 0.316 |

| Sequence | PBM E-score |
| --- | --- |
| CACATGTA | 0.416 |
| GGGTTGGA | -0.133 |
| CTCGTCAC | -0.0377 |
| TACAACAA | 0.343 |
| ATTAACGA | 0.317 |
| GTAATAAA | 0.35 |
| AGACACGC | 0.147 |
| ACATGCCG | 0.356 |
| TCGGAGCA | -0.279 |
| CGTTAAAA | 0.272 |
| AGTGCACC | -0.2 |
| GGTCCGGA | -0.0474 |
| ATCGTGTA | 0.475 |
| CTTGGCAA | -0.143 |
| GAATTATA | 0.113 |
| AGATTACC | 0.0994 |
| CCTTCACA | 0.0306 |
| CAGACACA | 0.035 |
| AAACACTC | 0.109 |
| CGTAATTA | 0.389 |
| TGTACACA | 0.418 |
| CGTGTGTA | 0.413 |

| Sequence | PBM E-score |
| --- | --- |
| CGATGTTA | 0.353 |
| AGTACAAA | 0.161 |
| ATGCGTAC | 0.273 |
| GTGCATGA | 0.0341 |
| AAGGGTGC | -0.233 |
| GCATGTGA | 0.263 |
| GTCGTGTA | 0.464 |
| CACACGTG | 0.289 |
| TCAAGTAA | 0.265 |
| CTGTCAAA | 0.18 |
| ATTATGTA | 0.415 |
| GGATTAGA | -0.216 |
| AATACATA | 0.444 |
| ATCTACAT | 0.452 |
| CCGCGTAA | 0.426 |
| CACATGTG | 0.163 |
| ACAACTAC | 0.225 |
| CCATGACG | -0.105 |
| CCCCGTCC | -0.382 |
| CTAAAAAC | 0.0815 |
| ATGGTTAA | 0.139 |
